Bioassay records (PubChem BioAssay)
HCV inh – blocks hepatitis C virus; Huh7.5.1 HCVcc-Cre infection, luciferase reporter, 44 h; Potency, µM (series often up to 41.8 µM), for inactives: at the highest dose activity change, negative = inhibition, most hits filed as inhibitors; AID 651820; hit rate 3.4% among 340,000
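After 44 h co-culture of compound, cells and HCVcc-Cre (~0.5 moi), substrate is added for 15 min at room temperature and luciferase measured over 15 sec. Cells were seeded at 1,000/well and pre-cultured 4 h.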
AmpC inh no detg – inhibitors of E. coli AmpC beta-lactamase without detergent; AmpC nitrocefin hydrolysis, absorbance 480 nm, 0.0001% Triton; AID 485341; hit rate 0.52% among 330,000; Potency, µM (series often up to 57.1 µM), without a hit: top-dose activity change, negative = inhibition, hits mostly inhibitors;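 also: plate controls were no compound for no effect and no enzyme for full effect; nearly all actives have a fitted effect of over 20% in size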
Target sequence (P00811 whole entry, looked up): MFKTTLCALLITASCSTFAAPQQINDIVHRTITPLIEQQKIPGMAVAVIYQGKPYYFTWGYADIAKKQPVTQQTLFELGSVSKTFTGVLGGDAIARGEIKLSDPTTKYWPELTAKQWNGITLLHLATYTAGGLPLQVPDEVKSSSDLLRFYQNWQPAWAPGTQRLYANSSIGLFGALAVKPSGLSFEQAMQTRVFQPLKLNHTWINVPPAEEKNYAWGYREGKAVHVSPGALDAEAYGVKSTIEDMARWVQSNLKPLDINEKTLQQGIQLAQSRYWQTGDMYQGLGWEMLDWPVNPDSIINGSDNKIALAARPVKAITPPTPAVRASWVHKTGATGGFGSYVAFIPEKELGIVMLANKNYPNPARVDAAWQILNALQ
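20 mM phosphate pH 7.0 + 0.01% (detergent screen) or 0.0001% Triton X-100; 5.3 nM AmpC reagent; cpd preinc 15 min RT; nitrocefin (800 uM stock) to start; A480 q20 s × 4 min; Activity was normalised to no-enzyme and no-compound control wells.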
AmpC detergent – inhibitors of E. coli AmpC beta-lactamase with detergent | hit rate 0.041% among 370,000 | Potency, µM (doses to about 114 µM), for inactives: at the highest dose activity change, negative = inhibition, usual class: inhibitors | AmpC hydrolysis of nitrocefin, absorbance 480 nm, 0.01% Triton | P00811 | AID 485294;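 also: 0% = no-compound wells and -100% = no-enzyme wells; nearly all actives have a fitted effect of over 25% in size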
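20 mM phosphate pH 7.0 + 0.01% (detergent screen) or 0.0001% Triton X-100; 5.3 nM AmpC reagent; cpd preinc 15 min RT; nitrocefin (800 uM stock) to start; A480 q20 s × 4 min; Activity was normalised to no-enzyme and no-compound control wells.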
AMA1-RON2 inh – disrupts binding of P. falciparum AMA1 to RON2. AID 720542. Potency, µM (top dose mostly 58.2 µM), for inactives: at the top dose activity change, negative = inhibition, most hits filed as inhibitors. hit rate 0.2% among 360,000. AlphaScreen AMA1-biotinylated RON2 peptide binding;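 also: 0% = vehicle wells and -100% = peptide control; nearly all actives have a fitted effect of over 45% in size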
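AMA1 (3D7) with his tag at 25 nM final met compounds first, then biotinylated RON2 peptide at 25 nM; detection used donor plus acceptor beads, 10 µg/mL apiece, read by AlphaScreen after 30 min at room temperature.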
Pf growth 96h – inhibits malaria parasite growth, 96 h; P. falciparum luciferase reporter growth, 96 h; Potency, µM (series often up to 28.7 µM), inactives show top-dose activity change, negative = inhibition, usual class: inhibitors; hit rate 6.9% among 320,000; AID 504834
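Readout is luminescence from an integrated firefly luciferase in P. falciparum. Red cells, 2% hematocrit and 0.05% parasitemia final, were cultured with compound through two parasite generations (96 hours) at 37 C, 5% CO2.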
Pf growth 48h – inhibits P. falciparum growth in the first generation, 48 h; P. falciparum luciferase growth in erythrocytes, 48 h; hit rate 5.9% among 310,000; AID 504832; Potency, µM (series often up to 28.7 µM), for the others: at the top dose activity change, negative = inhibition, most hits filed as inhibitors
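Growth was read as firefly luciferase luminescence after a 48 h, 37 C, 5% CO2 exposure of compounds to reporter-bearing P. falciparum cultures (0.1% parasitemia, 2% hematocrit final) in Albumax-supplemented RPMI 1640.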
* hit, by the source's call; ? = inconclusive; . = no result given; [ ] = remark or other dose. Rows were chosen to be rich in hits. Some 11% of all compounds tested hit in one or more screens of this group. Calls follow the shape of the dose curve; as a rule, active = well fitted curve in the direction sought with a large enough effect; inconclusive = small, poorly fitted or top-dose-only effect, or another doubt; inactive = no such curve, though single readings can be large; an effect the other way counts as inactive or inconclusive. Unless noted, % is scaled to controls: 0 for no effect and ±100 for the full control effect; potency is read from the fitted curve at half-maximal effect.

SMILES	HCV inh	AmpC inh no detg	AmpC detergent	AMA1-RON2 inh	Pf growth 96h	Pf growth 48h
CCN1CCN(c2ccc(S(=O)(=O)N3CCCCC3)cc2NC(=O)COc2ccc(F)cc2Cl)CC1	?	213%	-12%	-12%	?	7.4µM*
c1ccc(CNc2ccc3c(c2)ncn3C2CCCCC2)nc1	1%	7.1µM*	?	?	85%	?
O=C(N/N=C/c1cc(Br)cs1)c1c[nH]c2ccccc12	?	-48%	9%	2%	?	?
CCOC(=O)c1c(C)[nH]c(C(=O)OCC(=O)NCc2ccc(OC)c(OC)c2)c1C	10µM*	43%	-22%	27%[11.6 µM]	?	?
COC(=O)CSc1nc2sc3c(c2c(=O)n1-c1ccccc1)CCN(C)C3	?	64%	-1%	-16%	.	?
O=C(NCc1nc2ccccc2[nH]1)C1=C[C@@H](c2ccc(Br)cc2)C[C@@H](OCCCCO)O1	?	149%	6%	28%	?	?
COc1cccc(C(=O)Nc2ccc3nc(SCc4ccc(C)cc4)sc3c2)c1	.	.	17%	.	.	.
Cc1ccc(S(=O)(=O)C(CNC(=O)C(=O)NCc2ccc(Cl)cc2)c2cccs2)cc1 (centres undefined)	.	.	-4%	.	.	.
Cn1c(=O)n(C)c2cc(NC(=O)CCl)ccc21	?	-4%	?	-5%	?	1.5µM*
Cc1cccn2c(=O)c3cc(C(=O)NCc4ccc(F)cc4)c(=N)n(CC4CCCO4)c3nc12 (centres undefined)	-1%	12%	-4%	8%	2.9µM*	4.1µM*
CCn1ncc(Br)c1C(=O)Nc1ccccc1C(F)(F)F	9%	1%	1%	-1%	?	14%
COc1ccc(OC)c(CNC(=O)CN2N=C(c3ccc(Cl)cc3)CCC2=O)c1	.	.	6%	.	.	.
COc1ccc(OC)c(C2=NOC(C(=O)NCc3cccs3)C2)c1 (centres undefined)	-4%	-42%	0%	-1%	0.37µM*	7%
CCSc1nc(-c2ccccc2)c(C#N)c(=O)[nH]1	1%	2.2µM*	-1%	5%	84%	12%
Cc1cc(NC(=O)CSc2nnc(-c3ccc(Br)o3)n2Cc2ccccc2)no1	-26%	-5%	?	-5%	?	?
NS(=O)(=O)c1ccc(Nc2ccccc2)c([N+](=O)[O-])c1	7%	-20%	-3%	-12%	40%	22%
O=C1CC(NCCN2CCOCC2)C(=O)N1Cc1ccc(N2CCCC2=O)cc1 (centres undefined)	-8%	15%	-10%	83%	4.1µM*	5%
Cc1[nH]c2ccccc2c1/C=C/C(=O)c1ccccc1	?	-30%	-11%	-5%	116%	26%
Cc1cc2c(c(=O)n1Cc1ccccc1)C1O[C@](CCCCN3C(=O)c4ccccc4C3=O)(Cc3cc(C#N)ccc31)O2	.	-18%[11.4 µM]	?	.	?	?
Cc1ccc(S(=O)(=O)N2CCC(C(=O)NCC3CCCCC3)CC2)cc1	?	21%	-9%	4%	?	-30%
Cc1ccc(C2C3=C(CC(C)(C)CC3=O)OC3=C2C(=O)CC(C)(C)C3)cc1	11%	-2%	4%	-4%	-6%	10µM*
O=C(/C=C/c1ccc(S(=O)(=O)N2CCOCC2)cc1)NC(=S)NCCCn1ccnc1	22µM*	6%	-11%	16%	?	?
CCc1ccc(NC(=O)c2nn(-c3ccc(OC)cc3)c(=O)c3c2c2ccccc2n3C)cc1	.	.	-6%	.	.	.
CC1CCc2nn(CC(=O)NCCC3=CCCCC3)cc2C1 (centres undefined)	0%	0.56µM*	?	5%	?	-7%
COc1ccc(-c2sc3cc(OC)c(OC)cc3c2C#CC(C)(C)O)cc1	1.4µM*	137%	1%	14%	?	?
SMILES	HCV inh	AmpC inh no detg	AmpC detergent	AMA1-RON2 inh	Pf growth 96h	Pf growth 48h
CCOC(=O)C1=C(c2ccccc2)Nc2nc(C)nn2C1c1cccc(OC)c1OC (centres undefined)	20%	-3%	3%	0%	9.3µM*	12µM*
Cc1cc(C(=O)N/N=C/c2ccc([N+](=O)[O-])o2)c(C)o1	?	-23%	2%	-2%	3.3µM*	3.7µM*
Oc1cc(NCCN2CCOCC2)cc2cccnc12	.	0%	-14%	.	?	4.7µM*
O=C(CSC1CC(=O)N(c2ccc(C(=O)O)cc2)C1=O)Nc1ccc(Cl)cc1 (centres undefined)	17%	-17%	-5%	49%	12µM*	2%
CN1C/C(=C/c2ccncc2)C(=O)/C(=C/c2ccncc2)C1	16%	-11%	-3%	6%	?	2.6µM*
Cc1c(N=Nc2c(-c3ccc([N+](=O)[O-])cc3)[nH]n(C(N)=S)c2=O)cccc1[N+](=O)[O-]	8.9µM*	-24%	?	47%	?	2%
COc1ccc2c(c1)OC[C@H]1[C@H]2N2C(=O)c3cc(OC)c(OC)cc3NC(=O)[C@@]2(C)[C@H]1c1ccccc1	7.1µM*	138%	-9%	-21%	6.6µM*	2.3µM*
CSc1ccc(CNC(=O)c2sc3ncnc(N(C)C4CCCCC4)c3c2C)cc1	.	.	0%	.	.	.
Cn1c(=O)n(C)c2cc(NS(=O)(=O)c3ccc(C(C)(C)C)cc3)c(NCc3ccccc3)cc21	.	.	-4%	.	.	.
CCCCCn1c(N2CCN(c3cccc(Cl)c3)CC2)nc2c1c(=O)[nH]c(=O)n2C	1%	4%	4%	2%	5.9µM*	.
COc1ccc(NS(=O)(=O)c2cccc(C(=O)N/N=C/c3cn(-c4ccccc4)nc3-c3ccc(OC)cc3)c2)cc1	-16%	-13%	-12%	12%	?	2.3µM*
O=[N+]([O-])c1ccc(N2CCCCCC2)c([N+](=O)[O-])c1	?	-15%	0%	?	7%	7%
O=C(NNc1ccc(Cl)cc1)c1c(F)cccc1Cl	-18%	-18%	5%	-21%	29%	14%
CCNC(=S)/N=C(/Nc1ccc(OC)cc1)Nc1nc(C)cc(C)n1	?	-26%	-8%	-7%	?	?
CCS(=O)(=O)N1CC(=O)N(c2cc(Cl)ccc2C)C(C)(C(=O)NC2CCCCCC2)C1 (centres undefined)	.	.	-3%	.	.	.
Cn1c(=O)[nH]c2nnc(-c3ccc(Cl)c(Cl)c3)nc2c1=O	18%	?	-5%	-2%	1.7µM*	?
O=C(Nc1cccc(C(=O)Nc2ccc(Br)cc2)c1)c1ccccc1	?	32µM*	-10%	0%	40%	11%
Cc1ccc(NC(=O)Cn2c(=O)n(-c3ccc(CC(=O)NCC4CCCO4)cc3)c(=O)c3ccccc32)cc1 (centres undefined)	.	.	-4%	.	.	.
CSc1nc2nccc(-c3ccc4c(c3)OCO4)n2n1	-12%	-10%	?	16%	?	?
COc1ccc(/C=C/C(=O)NC(=S)NNC(=O)c2cnccn2)cc1	?	-15%	5%	-53%	?	2.1µM*
